Laboratory results as given in ChEMBL document CHEMBL3988442, “University of Dundee, Small-Polar-MMV Screening Library” (2021).
About 13,000 (27%) of roughly 48,000 compounds showed an effect of 50% or more. Some of the results follow.

Tested on: Wolbachia pipientis
Assay: Anti-Wolbachia Cell-Based Screen
Type: functional
Set-up: scale not given: in the data most compounds retested in dose-response had high values
Settings: 5 µM

Row | SMILES | Percent Effect
1 | CN1[C@@H](c2ccccc2)[C@@H](C(=O)NCC2CCOCC2)C[C@@]1(C)C(=O)O | -0.5583%
2 | Cc1cnn(CC2CCCN2C(=O)Cc2n[nH]c3ccccc23)c1 (stereo not drawn) | 2.79%
3 | CCC(C)(C)N(C)CCOc1cccc(S(C)(=O)=O)c1 | 103.5%
4 | N#Cc1cc(F)c(NCCc2ccc(F)cc2)c(F)c1 | -6.207%
5 | Cc1nc(NC(=O)COCC2CC2)ccc1Br | -7.033%
6 | CC(C)(C)c1n[nH]c(C2CN(CCc3ccncc3)CCO2)n1 (stereo not drawn) | 18.66%
7 | CCCn1cnnc1CNCc1c[nH]nc1-c1ccc(F)cc1 | -2.592%
8 | O=C(c1cccnc1O)N1CCOC(Cc2cccc(C(F)(F)F)c2)C1 (stereo not drawn) | 16.06%
9 | Cc1ccc(CNC(=O)c2c[nH]nc2NC(=O)C2CCC2)cc1 | 4.147%
10 | CCN(CC)c1ccc(NS(=O)(=O)c2cnn(C)c2)cn1 | -7.679%
11 | CC1CN(CC(=O)Nc2nncs2)CCN1c1nccs1 (stereo not drawn) | -0.151%
12 | Cc1cc(CN(C)C(=O)CNS(=O)(=O)c2cccs2)no1 | -1.596%
13 | Cc1cccc(-c2nc(CN3CCCCC3Cn3cncn3)no2)c1 (stereo not drawn) | -2.041%
14 | Cc1nc(CNCC2COCc3c(-c4ccoc4)nnn3C2)cs1 (stereo not drawn) | -8.682%
15 | CNC(=O)[C@@H]1CC[C@@H]2[C@@H](CCN2C(=O)N(C)C)O1 | -10.15%
16 | CN1CCOC(CNC(=O)Cc2ccccc2F)C1 (stereo not drawn) | -10.58%
17 | CCN(Cc1cccc(C(N)=O)c1)c1ccccc1 | 7.168%
18 | CC(O)CN1CCN(C(=O)c2ccc(Br)o2)CC1 (stereo not drawn) | -12.79%
19 | COc1ccc(OCc2noc(CN(C)C3CCS(=O)(=O)C3)n2)cc1 (stereo not drawn) | -8.185%
20 | CCSCCC(=O)NS(=O)(=O)c1ccc2c(c1)OCCO2 | 5.287%
21 | CC(C)CCN1CC[C@H](c2nnc(Cc3c[nH]c4ccccc34)o2)C1 | -3.447%
22 | CCc1nccc(CN2CCCC(CNC(=O)c3ccccn3)C2)n1 (stereo not drawn) | -4.435%
23 | CCOc1cc(=O)n2c(c1C(=O)OCc1ccc(C)cc1)CCCC2 | 83.47%
24 | CCn1nc2c(cc1=O)CN(Cc1nc(-c3ccccn3)no1)CC2 | -6.264%
25 | COc1cc2nc(C)sc2cc1NC(=O)C(C)NC(N)=O (stereo not drawn) | -2.888%

Row | SMILES | Percent Effect
26 | CN(c1ccc(F)cc1)S(=O)(=O)c1cc2c(c(C(=O)O)c1)OCCO2 | -14.55%
27 | COCCn1ccc(NC(=O)Nc2cccc(C#N)c2)n1 | 15.59%
28 | Cc1cnn(CC(C)NCC(=O)Nc2ccc(Cl)cn2)c1 (stereo not drawn) | -4.944%
29 | CCC(CO)N(Cc1ccc(F)cc1)Cc1c(C)nn(C)c1Cl (stereo not drawn) | 108.6%
30 | Cc1nc2cc(C3CCN(C(=O)c4ccccn4)CC3)nn2c(O)c1C | 104%
31 | Cc1cnn(CC2CCCCN2C(=O)c2ccccc2-n2cccn2)c1 (stereo not drawn) | 109.2%
32 | CCN1CCN(C2CCN(Cc3ccc(Cl)s3)CC2)C1=O | -13.73%
33 | COc1ccnc(N(C)Cc2c(C)noc2C)n1 | 0.6416%
34 | Cc1ccc(NC2CCN(C(=O)CC3CCCO3)CC2)nn1 (stereo not drawn) | 6.763%
35 | CCC(=O)N1CC[C@H]2C(=O)N(Cc3ccc(OC)cc3)CCO[C@H]2C1 | 5.242%
36 | Cc1nc(N2CCN(C(=O)c3cccs3)CC2)cc(-n2cccc2)n1 | 0.4402%
37 | CCn1cnnc1C1CCN(C(=O)c2ccc3ccccc3n2)CC1 | 136.7%
38 | CSCC1CCN(C(=O)c2ccccc2NCc2cccnc2)C1 (stereo not drawn) | 46.56%
39 | Cc1ccc(F)c(S(=O)(=O)NCc2cccc(C(=O)N3CCCC3)c2)c1 | 126.7%
40 | CC1CN(C)CCN1C(=O)c1cnn(-c2cccc(Cl)c2)c1 (stereo not drawn) | 91.23%
41 | O=C(c1cccc(S(=O)(=O)NC[C@@H]2C[C@H](F)CN2)c1)N1CCCCC1 | 0.137%
42 | Cc1cc(C2CCCN2Cc2nnc(-c3ccco3)o2)on1 (stereo not drawn) | 10.62%
43 | Cc1cccc(C)c1OC1CN(C(=O)C2CCN(C(=O)N(C)C)CC2)C1 | -8.295%
44 | Cn1ncc(N2CCOC(CCNC(=O)N3CCCCC3)C2)cc1=O (stereo not drawn) | 104.2%
45 | O=C(O)Cn1ccc(=O)c2ccccc21 | 101.5%
46 | Cc1ccccc1-c1noc(C2CC(C(C)C)=NO2)n1 (stereo not drawn) | 10.38%
47 | Cc1nn(C)c(N2CCOCC2)c1CNCc1ccc(N(C)C)nc1 | 80.75%
48 | CC(NC(=O)N1CCC(n2cncn2)CC1)c1ccc(F)cc1F (stereo not drawn) | -3.93%
49 | Cc1noc(NC(=O)c2ccc(Br)cc2)n1 | 7.251%
50 | CSCC(=O)N1CCCN(c2ccncc2C)CC1 | -12.26%

Row | SMILES | Percent Effect
51 | COc1ncnc2c1CCN(CC1CCOC1)CC2 (stereo not drawn) | -41.04%
52 | Cc1cc(C(=O)N2CCNC(=O)C2)c(C)n1Cc1ccccn1 | -1.908%
53 | O=C(C1CCC1)N1CCC2(CCCN2CC2CC2)CC1.O=C(O)C(F)(F)F | 90.77%
54 | CCOCC(=O)NCC1Cn2nnc(-c3cccc(F)c3)c2CO1 (stereo not drawn) | -1.189%
55 | CCC1=N[C@@]2(CC[C@@H]3CN(S(=O)(=O)CC(C)C)C[C@@H]32)C(=O)N1CC1CC1 | 6.599%
56 | Cn1cc2c(n1)C(COCC1CC1)CN(Cc1ccsc1)C2 (stereo not drawn) | -15.61%
57 | O=C(CNC(=O)C1CC1)NCC(F)(F)F | -16.51%
58 | Cc1cccc(CN2CCC(NCC3CNc4cc(C)nn4C3)CC2)c1 (stereo not drawn) | 17.46%
59 | CC(C)c1ncc(-c2cc(C3CCC3)nc(N)c2C#N)cn1 | 96.4%
60 | O=C(O)C(F)(F)F.O=C(O)C(F)(F)F.c1cnc(N2CCC3(CC2)CC(NCC2CC2)c2ccccc23)nc1 (stereo not drawn) | 1.529%
61 | COc1cc(C(N)=O)c(N(C)S(C)(=O)=O)cc1OC | -14.68%
62 | COCCN1C(=O)CO[C@H]2CN(Cc3cccc(OC)c3F)C[C@@H]21 | 149.6%
63 | Cn1c(C(=O)NS(C)(=O)=O)ccc1-c1ccccc1 | -9.851%
64 | CC(Nc1cccc(CN2CCOC2=O)c1)C(=O)Nc1ccccc1F (stereo not drawn) | -4.647%
65 | CCn1ncc(CN2CCC(O)(Cn3ccc4ncccc43)CC2)c1C | 101.2%
66 | CC(C)CC1(C(=O)NCCc2nncn2C2CC2)CCC1 | -4.64%
67 | CC(C)NC(=O)c1sc2ccccc2c1[C@H]1CC[C@H](CN)CC1.Cl | 141.4%
68 | CN(CC(N)=O)S(=O)(=O)c1ccc(F)cc1F | -1.274%
69 | COc1ccccc1OCCCN(C)c1cc(C)nc(N)n1 | -7.239%
70 | COc1ccc(C(=O)O)c(OCC(=O)NC(C)c2ccc(F)cc2)c1 (stereo not drawn) | -5.25%
71 | Cc1nc(NC(=O)NCCCN2CCC(C(N)=O)CC2)sc1C | 92.76%
72 | O=C(Cn1cc(Cl)cn1)Nc1ccc2c(c1)OCCCO2 | -3.42%
73 | CN1CCN(CC2CC2)C(=O)C12CCN(C(=O)CC(F)(F)F)CC2.O=C(O)C(F)(F)F | 112.7%
